PAFAH1B3 inh: inhibitors of human PAFAH1B3. Q15102. recombinant PAFAH1B3, FP-rhodamine probe, fluorescence polarization. inhibition, % at 3.39 µM. actives 0.28% (n = 340,000). AID 492972;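 active means inhibition above the screen-wide average of all tested compounds plus 3 SD, cut at about 25% in these data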;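 further: 0% = enzyme with DMSO only and 100% = wells lacking PAFAH1B3 protein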
Target sequence (Q15102 whole entry, looked up): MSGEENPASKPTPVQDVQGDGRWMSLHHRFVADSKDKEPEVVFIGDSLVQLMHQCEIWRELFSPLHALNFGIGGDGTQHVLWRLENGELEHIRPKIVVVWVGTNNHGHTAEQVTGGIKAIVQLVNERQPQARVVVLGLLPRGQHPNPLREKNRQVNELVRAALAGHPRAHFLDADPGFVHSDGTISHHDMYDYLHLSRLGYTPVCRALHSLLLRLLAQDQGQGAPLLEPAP
pPAFAH FP inh: pPAFAH (human) enzyme inhibition; recombinant pPAFAH, FP-rhodamine probe fluorescence polarization; Q13093; AID 463082; actives 1.5% (n = 330,000); inhibition, % at 3.39 µM;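 active means inhibition above the mean inhibition across the screen plus 3 SD, cut at about 25% in these data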;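 further: inhibitors block binding of the rhodamine activity-based probe so polarization drops; 0% = enzyme with DMSO and 100% = wells lacking pPAFAH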
PAFAH1B2 FP inh: PAFAH1B2 (human) inhibition; P68402; recombinant PAFAH1B2, FP-rhodamine activity probe, fluorescence polarization; inhibition, % at 3.39 µM; actives 1.2% (n = 340,000); AID 492953;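 active means inhibition above the mean of all tested compounds plus 3 SD, cut at about 24% in these data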;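 further: 0% = enzyme with DMSO and 100% = wells lacking PAFAH1B2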
Target sequence (P68402 whole entry, looked up): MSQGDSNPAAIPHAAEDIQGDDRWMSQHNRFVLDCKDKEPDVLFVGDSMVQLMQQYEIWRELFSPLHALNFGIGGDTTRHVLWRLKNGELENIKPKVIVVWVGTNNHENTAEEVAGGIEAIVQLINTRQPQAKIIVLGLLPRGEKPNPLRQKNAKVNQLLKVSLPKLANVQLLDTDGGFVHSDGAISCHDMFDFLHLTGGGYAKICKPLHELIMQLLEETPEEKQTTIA
PKA-R1A activ: activators of PKA-R1A complex. P00514+P68181. PKA-R1A dissociation, Cy5-IP20 fluorescence polarization; scaled: DMSO 0%, 113 µM cGMP 100%. activation, % at 11.4 µM. actives 0.083% (n = 340,000). AID 504707;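 active means percent activation above the mean of all tested compounds plus 3 SD, cut at about 19% in these data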;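 further: higher means more PKAc released from R1A so a rise in polarization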
PKA-R2B activ: activates the human PKA-R2B holoenzyme complex. actives 0.079% (n = 340,000). PKA-R2B holoenzyme dissociation, Cy5-IP20 fluorescence polarization; R2B truncated from residue 108, S112A mutant; 0% DMSO only, 100% 113 µM cGMP. AID 504700. activation, % at 11.4 µM;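 active means activation above a cutoff set at the mean over all compounds plus 3 SD, cut at about 18% in these data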;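 further: higher means more holoenzyme dissociation and a rise in polarization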
PAFAH2 inh: inhibitors of human PAFAH2 | Q99487 | recombinant PAFAH2, FP-rhodamine activity probe, fluorescence polarization | inhibition, % at 3.39 µM | actives 0.99% (n = 340,000) | AID 492956;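 active means inhibition above the mean over all tested compounds plus 3 SD, cut at about 30% in these data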;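 further: inhibitors block probe labeling of enzyme so polarization drops; 0% = enzyme with DMSO and 100% = wells lacking PAFAH2 protein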
* marks the source's active call; other numbers are inactive results; nt = no result given. The list is not random: actives were taken first. Their share in the collection is about 2.6%.

SMILES	PAFAH1B3 inh	pPAFAH FP inh	PAFAH1B2 FP inh	PKA-R1A activ	PKA-R2B activ	PAFAH2 inh
Cc1ccc(NC(=O)Cc2nc(COC(=O)c3c(F)cccc3Cl)cs2)cc1	8.0	18.7	0.7	-0.6	0.6	20.1
Cn1cnnc1Sc1ccc(/C=C(\CCC(=O)O)c2nc3ccccc3s2)cc1[N+](=O)[O-]	3.5	7.1	25.6*	-0.2	-15.9	-2.7
CN(C)S(=O)(=O)c1ccc(N2CCCC2)c(C(=O)NCC2COc3ccccc3O2)c1 (stereo not drawn)	1.7	14.5	-2.7	-7.1	2.2	0.7
COc1ccccc1N1CCN(Cc2cc(Br)c(O)c3ncccc23)CC1	9.5	29.8*	4.5	-8.5	-3.4	9.6
Cc1ccc(C(=O)CSC2=C(C#N)C(c3ccco3)CC(=O)N2)c(C)c1 (stereo not drawn)	15.2	28.3*	8.2	-11.2	2.6	11.2
COc1cc(/C=C2\SC(=O)N(CCN)C2=O)ccc1OS(=O)(=O)c1cc(C)ccc1C	6.3	nt	6.2	2.6	-8.9	13.8
O=C(COc1ccc(-n2cnnn2)cc1)Nc1ccccc1OC(F)F	3.8	1.9	-3.4	-5.5	1.9	-3.3
O=S(=O)(NCCSc1ccccn1)c1ccc(Br)cc1	9.0	3.9	24.8*	-2.6	-14.1	10.4
CCc1cc(C(=O)NCC2CCCO2)sc1C (stereo not drawn)	3.5	3.1	0.6	-5.0	-7.7	2.4
Cc1cc(NC(=O)CSc2nnc(NCc3ccco3)s2)no1	2.9	-5.4	-1.4	5.7	-4.3	4.3
N#CC1=C(S)N(c2ccccc2)C(c2ccc(-c3ccc(Cl)c(Cl)c3)o2)NC1=O (stereo not drawn)	-4.3	34.0*	-2.0	0.4	-0.9	-1.4
O=C(O)c1ccc(Nc2nc(-c3ccccc3)cs2)cc1	8.4	8.2	24.6*	3.9	-7.1	13.9
CC1CCN(S(=O)(=O)CCNC(=O)c2ccc3c(c2)OCO3)CC1	7.3	1.1	1.8	-8.7	-5.3	3.7
O=C(NNc1cc(Br)c(O)c(Br)c1)c1ccccc1	-0.7	12.3	9.1	7.9	-3.6	51.7*
C/C(=N/NC(=O)c1cccc(Br)c1)C1CC2CCC1C2 (stereo not drawn)	-5.0	5.9	-7.9	-14.3	1.5	-3.0
Cc1cccc(NC(=O)c2nc[nH]c2C(=O)N2CCc3ccccc3C2)c1	8.1	2.7	2.5	-1.2	-8.2	0.3
COc1cc(/C=N/N=C2\CC3CCC2(C)C3(C)C)ccc1O (stereo not drawn)	0.7	-0.4	1.2	-11.9	-3.4	3.8
NC(=O)/C(=N\OC(=O)c1ccco1)c1nc(-c2ccc(Br)cc2)cs1	24.9	32.2*	14.8	-3.6	2.8	6.6
COc1ccc(Cn2c(/C=C/c3ccccc3)nc3ccccc32)cc1	-8.4	-2.2	-2.5	-5.0	-4.0	-5.7
Cc1cc(=O)oc2cc(OCC(=O)Nc3c(C)n(C)n(-c4ccccc4)c3=O)c(Cl)cc12	0.8	nt	4.5	-4.1	1.2	-0.9
O=C(c1n[nH]c2ccccc12)N1CCN(S(=O)(=O)c2ccc(Cl)cc2)CC1	4.3	1.8	17.2	-8.6	-5.0	-4.2
O=c1oc2cc(O)c(Cl)cc2c2ccccc12	5.5	5.4	-1.7	5.3	-0.8	0.4
CC1CCN(S(=O)(=O)c2cccc(C(=O)N(C)C3CCS(=O)(=O)C3)c2)CC1 (stereo not drawn)	7.2	1.8	32.7*	4.9	-5.8	-5.1
CC(=O)Nc1ccc(NC2=C/C(=N/S(=O)(=O)c3cccs3)c3ccccc3C2=O)cc1	nt	30.7*	nt	nt	nt	nt
N#CC1=C(S)N(c2ccccc2)C(c2ccco2)NC1=O (stereo not drawn)	9.6	4.5	1.5	-4.3	1.3	8.0
SMILES	PAFAH1B3 inh	pPAFAH FP inh	PAFAH1B2 FP inh	PKA-R1A activ	PKA-R2B activ	PAFAH2 inh
Cc1ccc(/C=N/NS(=O)(=O)c2ccc([N+](=O)[O-])cc2)o1	5.9	2.9	0.1	-5.5	-5.4	-0.1
COC(=O)CSc1ccc(S(=O)(=O)N2CCC(C)CC2)cc1[N+](=O)[O-]	-4.7	1.7	27.5*	-9.9	-0.9	-3.9
O=C(COC(=O)c1cccnc1Cl)Nc1ncc(Cl)cc1Cl	0.0	3.6	5.5	-15.5	-7.0	9.2
Cc1cc(/C=C2/SC(=S)N(c3ccc([N+](=O)[O-])cc3)C2=O)c(C)n1-c1cccnc1	10.3	6.6	2.1	9.7	10.4	10.9
CC(NC(=O)c1ccccc1F)C12CC3CC(CC(C3)C1)C2 (stereo not drawn)	10.5	6.2	26.7*	11.2	-9.1	8.4
C#CCOCCOCCOCCNc1nc(N2CCN(C(=O)[C@H](CC(N)=O)n3cc(C(N)[C@@H](C)CC)nn3)CC2)nc(N2CCN(C(=O)[C@H](CCC(=O)O)n3cc([C@@H](N)CCCCN)nn3)CC2)n1 (stereo partly drawn)	6.1	2.0	0.2	-2.7	10.4	-4.0
CCOc1cc2[nH]c(=O)n(CCCC(=O)NCc3ccc(OC)cc3)c(=O)c2cc1OCC	3.9	2.6	32.3*	-3.8	8.1	2.4
C=C1/C=C(\C)[C@](C)(O)C[C@H](O)CC(=O)[C@H](O)[C@@H](O)[C@H](C)C[C@H](C)OC(=O)/C(C)=C/CC/C=C/[C@@H]2O[C@H]2C[C@H](C)C1	nt	10.3	nt	nt	nt	nt
CCOc1ccc(S(=O)(=O)Nc2nc3ccccc3nc2Nc2ccc(N3CCOCC3)cc2)cc1	5.0	32.8*	7.9	-9.1	-0.7	19.4
Nc1ncc(Br)cc1S(=O)(=O)Nc1cc(C(F)(F)F)cc(C(F)(F)F)c1	6.1	12.7	26.0*	-16.3	-12.6	3.0
CC(C)n1cnc2c(NCc3ccccc3)cc(Cc3ccc(F)cc3)cc21	6.5	27.8*	4.8	-10.5	-2.8	16.7
COc1ccc(S(=O)(=O)Nc2cccc(C(C)=O)c2)cc1Br	12.6	2.1	7.5	-5.2	4.0	0.4
CC1(OC(=O)CCc2ccccc2)C(=O)C=C2C=C(C3CC3)OC=C2C1=O (stereo not drawn)	nt	32.9*	nt	nt	nt	nt
Cc1cccc(Nc2nnc(SC/C(O)=C(\C#N)c3nc4ccccc4[nH]3)s2)c1	16.0	24.8*	19.7	-3.2	-2.9	-12.5
O=c1oc2ccccc2nc1/C=C(O)/C=C\c1ccccc1	-1.9	32.8*	6.2	-12.4	1.9	2.4
CCn1cc([N+](=O)[O-])c(C(=O)Nc2ccn(Cc3ccccc3)n2)n1	4.4	-3.3	1.4	12.9	-9.9	-5.2
CCc1noc(C)c1C(=O)Nc1nnc(CC(C)C)s1	0.3	-2.5	1.2	-2.3	-5.4	-5.5
CCn1c(CNC(=O)COc2ccc(C(C)C)cc2)nnc1SCC(=O)Nc1ccccc1C(C)C	5.8	29.9*	3.2	-5.2	-9.5	2.3
CC(C)C(C(=O)Nc1nccs1)c1ccc(Cl)cc1 (stereo not drawn)	7.9	-0.4	36.4*	-12.9	-0.7	9.5
O=C(Cc1nnc(NC(=O)c2ccccc2)s1)N/N=C\c1ccc(O)c(O)c1	11.7	27.4*	3.4	-3.6	2.6	16.5

Screening data: PubChem, The Scripps Research Institute Molecular Screening Center
